High-throughput results from PubChem.
The list is a sample of the results.
aSyn UTR act = Activators working through SNCA 5'UTR binding (MLPCN). alpha-synuclein 5'UTR reporter, activators screen. actives 7.1% (n = 300,000). activity score, % (tested at 7.5 µM), hits read low. AID 1814; in the data active means activity score below about -60%
Hits are given with their value.

What do the screens show for `COCCNc1nc2sc3c(c2c(=O)n1Cc1ccco1)CCCCC3`?
aSyn UTR act: -72.2

What do the screens show for `COc1ccc2c(/C=N/Nc3ccc(C(=O)O)cc3)c[nH]c2c1`?
aSyn UTR act: -135

Results for CCOC(=O)C(C(=O)OCC)C1N=C(N)N=C2Oc3ccccc3N21 (configuration not stated) ?
aSyn UTR act: -163

What do the screens show for `Cc1ccc(-c2nc3ccccc3s2)cc1NC(=S)NC(=O)c1ccccc1`?
aSyn UTR act: -116

Results for COc1cccc(N2CCN(C3C4CC5CC(C4)CC3C5)CC2)c1 (configuration not stated) ?
aSyn UTR act: -95

What do the screens show for `COc1cnn(-c2ccc(C)cc2)c(=O)c1SCc1ccccc1`?
aSyn UTR act: -77

How did COc1ccc(/C=N/N=C(\N)c2nonc2N)cc1 do in these assays?
aSyn UTR act: -111

How did O=C(c1cc2cc(Br)ccc2o1)N1CCCCC1 do in these assays?
aSyn UTR act: -146

Results for COc1cccc(NC(=O)C(=O)NCc2ccncc2)c1 ?
aSyn UTR act: -100.0

What do the screens show for `C/C(=N/NC(=O)c1cnccn1)c1cccs1`?
aSyn UTR act: -65

Results for OCCCCNc1cccc2ccccc12 ?
aSyn UTR act: -64

How did CCN(CC)CCCNc1nc2cc(OC)c(OC)cc2c2nc(-c3cccnc3)nn12 do in these assays?
aSyn UTR act: -79.5

Results for Cc1ccc(NC(=S)c2nc3ccccc3[nH]2)c(C)c1 ?
aSyn UTR act: -116

What do the screens show for `O=C(c1cccs1)N1CCc2ccccc21`?
aSyn UTR act: -157

Results for O=C(N/N=C/c1c(O)ccc2ccccc12)c1ccc(Br)o1 ?
aSyn UTR act: inactive

What do the screens show for `Cc1ccc(O)c(-c2cc3ccccc3[nH]2)c1`?
aSyn UTR act: -131

How did CCOc1ccc(/C=N/n2c(C)nc3ccccc3c2=O)cc1 do in these assays?
aSyn UTR act: -67

How did O=c1c(Cl)c(Cl)cnn1Cc1nnc(-c2ccc(Cl)cc2)o1 do in these assays?
aSyn UTR act: -179

Results for Cc1ccc2c(c1)COc1c3ccc(C(=O)N4CCCCC4)cc3nn1-2 ?
aSyn UTR act: -108

How did CCN(CC)S(=O)(=O)c1cc(C(=O)Nc2cc(C)[nH]n2)ccc1Cl do in these assays?
aSyn UTR act: -161

What do the screens show for `CCOc1ccc(C(=O)NC(=S)Nc2cccnc2)cc1`?
aSyn UTR act: -135

What do the screens show for `CCCc1nnc(NC(=O)C23CC4CC(CC(C4)C2)C3)s1`?
aSyn UTR act: -118

Results for CCOC(=O)Cc1ccc2sc(-c3ccccc3)nc2c1 ?
aSyn UTR act: -82

What do the screens show for `O=C(CCc1ccccc1)n1nc(-c2ccccc2)nc1NCc1ccco1`?
aSyn UTR act: -67

How did Cc1nc2ccccc2c(=O)n1/N=C/c1c(O)ccc2oc3c(c12)CCCC3 do in these assays?
aSyn UTR act: inactive

Results for CCc1ccc(Nc2n[n+](-c3ccccc3)c(-c3ccc(OCc4ccccc4)cc3)s2)cc1 ?
aSyn UTR act: -62

How did Cc1cccc(N(O)C(=O)Nc2cccc(Cl)c2)c1 do in these assays?
aSyn UTR act: -109.4

What do the screens show for `O=c1c2c3c(sc2ncn1/N=C/c1ccc([N+](=O)[O-])o1)CCCC3`?
aSyn UTR act: -89

What do the screens show for `Cc1cc(NC(=O)c2ccc(Cl)cc2)no1`?
aSyn UTR act: -106.8

What do the screens show for `Cc1cccc(-c2cccc(NC(=O)C3CCCN(C(=O)c4csc(C)n4)C3)c2)c1` (configuration not stated)?
aSyn UTR act: -70

What do the screens show for `Cc1cc(OCC(=O)N(C)Cc2ccccc2)ccc1Br`?
aSyn UTR act: -68

Results for CCOCCCNC(=O)c1ccc2c(c1)N=C(CC)c1cc(Br)ccc1S2 ?
aSyn UTR act: inactive

Results for O=C(CSc1ccc(-c2ccccn2)nn1)N1CCCCC1 ?
aSyn UTR act: -66

Results for CCS(=O)(=O)c1ccc(O)c(NC(=O)/C=C/c2ccccc2)c1 ?
aSyn UTR act: -110

How did CCOc1ccc(-c2nnc(-c3ccco3)o2)cc1OCC do in these assays?
aSyn UTR act: -76

How did S=C(Nc1ccccc1)Nc1ccc(OCc2ccc(Cl)cc2Cl)cc1 do in these assays?
aSyn UTR act: inactive

How did S=C(NC1CCCCC1)c1ccc2c(c1)OCO2 do in these assays?
aSyn UTR act: -65

What do the screens show for `Cc1ccc(N2CSC3=C(C#N)C(c4cccs4)CC(=O)N3C2)cc1` (configuration not stated)?
aSyn UTR act: -131

Results for Nc1ccc(C(=O)OCCc2ccccc2)cc1 ?
aSyn UTR act: -142

How did CC(C)(CNC(=O)c1ccc(-c2ccccc2Cl)o1)N1CCOCC1 do in these assays?
aSyn UTR act: -123.7

How did CCN1C(=O)C(=Cc2cccc(OC)c2Oc2ccc([N+](=O)[O-])cc2[N+](=O)[O-])SC1=S do in these assays?
aSyn UTR act: inactive

How did O=C(Nc1cc2c(cc1Cl)OCCCO2)c1ccccc1 do in these assays?
aSyn UTR act: -151

What do the screens show for `COCCCNC(=O)/C=C/c1ccc(Cl)cc1Cl`?
aSyn UTR act: -85

Results for COc1ccc(/C=C(\C#N)C(=O)OCC(=O)Nc2ccc(-c3nc4ccc(C)cc4s3)cc2)cc1 ?
aSyn UTR act: -70

How did CCN1/C(=C2\OC(=S)N(C)C2=O)Sc2ccccc21 do in these assays?
aSyn UTR act: -129
